Rab9 promoter act – Rab9 promoter activation; Huh7 Rab9 promoter-luciferase reporter, luminescence, 24 h; Potency, µM (doses to about 9.22 µM), inactives show at the top dose activation, negative = inhibition, hits mostly activators; 320,000 compounds, 2.8% hits; AID 485297; note: % of control where 0% means no effect; nearly all actives have a fitted effect of over 60% in size
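Huh7 cells stably carrying a Rab9 promoter-luciferase reporter, 1500 cells per well in OP-MEM I with 10% FBS, treated with compound 24 hours at 37C. Luciferase activity read by luminescence after 10 minutes with Amplite reagent.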
ELG1 repair inh – ELG1-dependent DNA repair inhibition; 330,000 compounds, 2.3% hits; Potency, µM (highest dose often 46.1 µM), for inactives: top-dose activity change, negative = inhibition, usual class: inhibitors; AID 504467; HEK293T ELG1-luciferase reporter, luminescence, 16 h; DNA damage induced by 5-fluorouridine; note: % is set by controls: 0 for no effect and ±100 for the full control effect; nearly all actives have a fitted effect of over 55% in size
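DMSO vehicle served as the neutral condition. Each well held 2,000 cells given 5-fluorouridine plus compound; after 16 hr at 37 °C/5% CO2, ONE-Glo was added and luciferase measured 30 min later.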
NPC1 prom act – activators of NPC1 promoter. Potency, µM (doses to about 9.22 µM), for inactives: top-dose activation, usual class: activators. AID 485313. Huh7 NPC1 promoter luciferase reporter, 24 h. 320,000 compounds, 2.4% hits; note: % of control where 0% means no effect; nearly all actives have a fitted effect of over 60% in size
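Huh7 reporter cells (NPC1 promoter driving luciferase) are dosed with compound for 24 h at 37 °C, 5% CO2; luciferase detection reagent is then added and luminescence measured after 10 min at ambient temperature.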
FLuc modulator – firefly luciferase modulation, counter-screen for miR-21 project. P08659. purified FLuc, Km substrates, luminescence inhibition. Potency, µM (titrated, usually from 57.5 µM), for the others: top-dose activity change, negative = inhibition, usual class: inhibitors. 360,000 compounds, 6.9% hits. AID 588342;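 note: plate controls were vehicle for no effect and reference inhibitor for full effect; nearly all actives have a fitted effect of over 55% in size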
Target sequence (P08659 whole entry, looked up): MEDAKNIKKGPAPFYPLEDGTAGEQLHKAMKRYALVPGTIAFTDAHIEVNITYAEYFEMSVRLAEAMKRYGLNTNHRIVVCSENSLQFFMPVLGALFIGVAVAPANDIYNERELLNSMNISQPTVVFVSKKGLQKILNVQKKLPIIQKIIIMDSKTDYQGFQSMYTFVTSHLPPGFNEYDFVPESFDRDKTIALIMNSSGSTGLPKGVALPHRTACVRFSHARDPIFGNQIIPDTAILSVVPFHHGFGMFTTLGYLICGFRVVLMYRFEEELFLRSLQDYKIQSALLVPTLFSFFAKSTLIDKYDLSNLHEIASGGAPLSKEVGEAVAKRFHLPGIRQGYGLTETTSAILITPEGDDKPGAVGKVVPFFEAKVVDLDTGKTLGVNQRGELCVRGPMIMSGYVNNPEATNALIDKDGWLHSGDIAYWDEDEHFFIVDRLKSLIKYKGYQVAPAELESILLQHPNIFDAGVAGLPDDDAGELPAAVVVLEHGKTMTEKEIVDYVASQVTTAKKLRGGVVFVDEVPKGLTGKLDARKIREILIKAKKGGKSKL
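Biochemical qHTS of compounds, final roughly 60 µM downward over six points, against 10 nM purified firefly luciferase using Km concentrations of substrates (10 uM D-luciferin, 10 uM ATP) in Tris acetate pH 7.5 buffer; luminescence output.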
SMN2 splice up – enhancers of SMN2 splice variant expression | HEK293 SMN2-luciferase splicing reporter, luminescence, 30-36 h | Potency, µM (doses to about 46.1 µM), without a hit: at the highest dose activity change, positive = activation, hits mostly activators | 210,000 compounds, 2.8% hits; note: % of control where 0% means no effect; nearly all actives have a fitted effect of over 55% in size
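HEK293 cells carry an SMN2 minigene-luciferase reporter in which exon 7 inclusion puts luciferase in frame. Cells were seeded at 2000 cells/well, attached for 10-12 hours, then exposed to compounds for 30-36 hours at 37C before ONE-Glo luminescence.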
ELG1 genotox – induces genotoxicity in HEK293T cells with luciferase-tagged ELG1 | 330,000 compounds, 1.3% hits | HEK293T ELG1-luciferase reporter, luminescence, 16 h | Potency, µM (highest dose often 46 µM), for inactives: top-dose activity change, positive = activation, usual class: activators; note: % of control where 0% means no effect; nearly all actives have a fitted effect of over 60% in size
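Cells (2,000/well) expressing the ELG1-luciferase fusion are dosed by pin tool and kept 16 hr at 37 °C, 5% CO2. Signal comes from ONE-Glo luciferase reagent after 30 min at room temperature.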
* hit, by the source's call. Compounds with a hit are over-represented: about 9.2% of the library has one in this group of screens. Calls come from the whole dose curve; as a rule, active = well fitted curve in the direction sought with a large enough effect; inconclusive = small, poorly fitted or top-dose-only effect, or another doubt; inactive = no such curve, though single readings can be large; an effect the other way counts as inactive or inconclusive. Potency is the fitted concentration of half-maximal effect.

CCOc1nc(NCCO)nc(Nc2ccc([N+](=O)[O-])cc2)n1 was read as Rab9 promoter act -6%, ELG1 repair inh 10µM*, NPC1 prom act -3%, FLuc modulator 0%, SMN2 splice up 3% and ELG1 genotox 1%.
`CCCC(=O)N1CCN(c2ccc(NC(=O)c3ccco3)cc2)CC1` gave Rab9 promoter act 25%, ELG1 repair inh inconclusive, NPC1 prom act 2%, FLuc modulator 1%, SMN2 splice up -9% and ELG1 genotox 9%.
Cn1ccsc1=NC(=O)c1ccc(S(=O)(=O)C(F)F)cc1 was read as Rab9 promoter act 3.5µM*, ELG1 repair inh inconclusive, NPC1 prom act inconclusive, FLuc modulator inconclusive and ELG1 genotox inconclusive.
`Cc1ccc(-c2nc3ncccc3o2)cc1NC(=O)c1cc2ccccc2o1` gave Rab9 promoter act -5%, ELG1 repair inh -2%, NPC1 prom act -1%, FLuc modulator -8%, SMN2 splice up 2% and ELG1 genotox 0%.
`Cn1ncc([N+](=O)[O-])c1C(=O)Nc1ccc(-c2nc3ccccc3[nH]2)cc1` gave Rab9 promoter act inconclusive, ELG1 repair inh inconclusive, NPC1 prom act inconclusive, FLuc modulator 21µM*, SMN2 splice up inconclusive and ELG1 genotox inconclusive.
Cc1ccc(S(=O)(=O)Nc2c(C)n(C)n(-c3ccccc3)c2=O)cc1C(=O)NCc1ccccc1 was read as Rab9 promoter act -4%, ELG1 repair inh -3%, NPC1 prom act 0%, FLuc modulator 2% and ELG1 genotox -2%.
For COC(=O)C(C)NC(=O)CNS(=O)(=O)c1ccc(F)cc1 (configuration not stated) the results were Rab9 promoter act -5%, ELG1 repair inh -18%, NPC1 prom act -4%, FLuc modulator -1%, SMN2 splice up -5% and ELG1 genotox -4%.
`CCCc1nn2c(N)c(/C=C3\C=Nc4ccccc43)c(=O)nc2s1` gave Rab9 promoter act 2%, ELG1 repair inh -2%, NPC1 prom act -2%, FLuc modulator -16%, SMN2 splice up 15% and ELG1 genotox 1%.
`COC(=O)Cc1ccc(NC(=O)c2ccccc2Cl)cc1` gave Rab9 promoter act -2%, ELG1 repair inh inconclusive, NPC1 prom act 2%, FLuc modulator 15µM*, SMN2 splice up 23% and ELG1 genotox 15%.
`O=C(NCc1ccccc1Cl)C1CCN(C(=O)N2CCOc3ccccc32)CC1` gave FLuc modulator 2%.
For CCOC(=O)c1sc(=NC(=O)c2ccc(C)cc2)n(C)c1C the results were Rab9 promoter act inconclusive, ELG1 repair inh inconclusive, NPC1 prom act 19%, FLuc modulator inconclusive, SMN2 splice up 22µM* and ELG1 genotox inconclusive.
Cc1nc(-c2coc3cc(C)c(N=O)c(O)c3/c2=N\N)cs1 was read as Rab9 promoter act -4%, ELG1 repair inh 7%, NPC1 prom act -3%, FLuc modulator inconclusive, SMN2 splice up 3% and ELG1 genotox 3%.
Screening Cc1ccc(C2=NC(=O)/C(=C/c3cc(O)c(O)c(Br)c3)S2)cc1 returned Rab9 promoter act -11%, ELG1 repair inh -12%, NPC1 prom act -8%, FLuc modulator 8.5µM*, SMN2 splice up -10% and ELG1 genotox -9%.
`O=C(Nn1cnnc1)c1cc2c(s1)CCCCC2` gave Rab9 promoter act 18%, ELG1 repair inh inconclusive, NPC1 prom act 15%, FLuc modulator 6.7µM*, SMN2 splice up inconclusive and ELG1 genotox inconclusive.
Screening COC(=O)CC(=O)CSc1nc2c(cc1C#N)CCC2 returned Rab9 promoter act 20%, ELG1 repair inh inconclusive, NPC1 prom act 2%, FLuc modulator 13µM*, SMN2 splice up 1.3µM* and ELG1 genotox 27%.
CCC(=O)Nc1c(C(=O)Nc2cccc(OC)c2)oc2ccccc12 was read as Rab9 promoter act inconclusive, ELG1 repair inh 1%, NPC1 prom act 27%, FLuc modulator -17%, SMN2 splice up 14% and ELG1 genotox 3%.
